Here are results for 66 compounds from ChEMBL document CHEMBL1201862, “PubChem BioAssay data set” (2004).

The campaign covered roughly 400,000 compounds. About 2,100 (0.53%) were called active. Inconclusive results (about 14%) are left out. No rule for the calls is given here. Only a selection was taken, and actives are over-represented in it overall.

Ataxin-2 (Homo sapiens), sequence (Q99700 whole entry): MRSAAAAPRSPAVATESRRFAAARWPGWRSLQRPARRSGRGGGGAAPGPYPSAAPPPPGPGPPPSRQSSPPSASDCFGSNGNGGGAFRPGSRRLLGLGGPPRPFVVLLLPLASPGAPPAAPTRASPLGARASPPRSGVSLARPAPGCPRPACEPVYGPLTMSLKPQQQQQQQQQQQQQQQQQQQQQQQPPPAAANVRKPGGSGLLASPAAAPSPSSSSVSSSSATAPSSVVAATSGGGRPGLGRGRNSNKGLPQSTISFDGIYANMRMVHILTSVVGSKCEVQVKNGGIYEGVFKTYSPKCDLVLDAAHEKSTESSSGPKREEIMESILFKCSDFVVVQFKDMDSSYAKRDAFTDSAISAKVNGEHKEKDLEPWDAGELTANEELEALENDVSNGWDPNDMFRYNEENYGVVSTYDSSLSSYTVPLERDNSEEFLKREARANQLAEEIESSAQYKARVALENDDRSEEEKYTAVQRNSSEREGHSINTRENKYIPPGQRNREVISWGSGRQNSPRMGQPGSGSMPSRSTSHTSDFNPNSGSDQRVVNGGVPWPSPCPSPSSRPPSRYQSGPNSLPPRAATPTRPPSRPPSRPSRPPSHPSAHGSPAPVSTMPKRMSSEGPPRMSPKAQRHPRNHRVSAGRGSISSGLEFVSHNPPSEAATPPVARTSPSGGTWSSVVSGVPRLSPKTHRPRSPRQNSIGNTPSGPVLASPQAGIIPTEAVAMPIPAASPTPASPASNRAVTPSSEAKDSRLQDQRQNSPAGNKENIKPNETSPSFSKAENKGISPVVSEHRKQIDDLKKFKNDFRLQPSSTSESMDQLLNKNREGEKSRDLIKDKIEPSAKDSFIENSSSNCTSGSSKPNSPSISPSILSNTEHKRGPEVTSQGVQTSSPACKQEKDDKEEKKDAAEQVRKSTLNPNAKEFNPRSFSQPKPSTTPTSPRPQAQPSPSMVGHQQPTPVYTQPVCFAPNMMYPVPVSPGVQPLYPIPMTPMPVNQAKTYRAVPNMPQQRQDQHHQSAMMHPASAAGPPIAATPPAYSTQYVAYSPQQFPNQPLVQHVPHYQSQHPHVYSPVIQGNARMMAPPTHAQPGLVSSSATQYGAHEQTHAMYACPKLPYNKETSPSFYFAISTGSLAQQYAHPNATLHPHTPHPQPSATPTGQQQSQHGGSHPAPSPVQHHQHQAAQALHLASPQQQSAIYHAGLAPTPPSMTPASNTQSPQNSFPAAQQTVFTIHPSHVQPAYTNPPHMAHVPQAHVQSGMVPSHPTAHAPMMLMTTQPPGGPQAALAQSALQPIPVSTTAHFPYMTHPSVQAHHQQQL

This test has as its target Ataxin-2 (Homo sapiens) (UniProt Q99700). Put plainly: qHTS for Inhibitors of ATXN expression. The class given is functional. Background: Quantitative high-throughput screening tests each substance at several concentrations.
Consider `O=C1/C(=C\Nn2cnnc2)c2ccccc2C(=O)N1c1ccccc1F`, for which the Potency result is “inactive”.
For the compound `C=CC[C@@H](CC(=O)N[C@@H](CO)Cc1ccccc1)C(=O)N[C@H](COC(=O)[C@@H](CC=C)CC(=O)OC(C)(C)C)Cc1c[nH]c2ccccc12`, the Potency is 28.2 µM (active).
The same measure for `CCOc1cc(/C=C2\CCCc3c2nc2ccccc2c3C(=O)O)ccc1OC`: “inactive”; for `COc1cc(/C=C2\C(=N)N3N=C(S(C)(=O)=O)SC3=NC2=O)ccc1OCCOc1ccccc1C`: “inactive”.
The same measure for `CN(C)c1ccc(/C=N/N2CCN(c3ccccn3)CC2)cc1`: “inactive”; for `C/C(=N\NC(=O)c1nc2ccccn2c1C)c1cc2ccccc2o1`: “inactive”; for `CS(=O)(=O)c1ccc(C(=O)NCCN2C(=O)S/C(=C\c3cccnc3)C2=O)cc1[N+](=O)[O-]`: 11.2 µM (active).
In the case of `COC(=O)Cc1csc(N/C=C2/C(=O)N(c3cccc(C(F)(F)F)c3)C(=O)c3ccccc32)n1` it was “inactive”; in that of `COc1ccccc1/N=c1\oc2cc(O)ccc2cc1C(N)=O`, “inactive”; in that of `CCOC(=O)Cc1csc(NC(=O)c2ccc3ncsc3c2)n1`, 35.5 µM (active).
Consider `CCCCCC(=O)NC(=S)Nc1ccc(Cl)cn1`, for which the Potency result was “inactive”.
The same measure for `COc1ccc(OC)c(-c2c(C#N)c(N)nc3c2c(=O)nc2sccn23)c1`: “inactive”; for `CCN1/C(=C/C=C/c2oc3ccc(-c4ccccc4)cc3[n+]2CC)Oc2ccc(-c3ccccc3)cc21`: 29.9 µM (active); for `COc1ccc(C2CC(c3cccs3)=NN2c2ccccc2)cc1` (stereo unspecified): “inactive”.
As to `CCCNC(=O)Cn1c(=O)/c(=C\c2ccc(-c3ccc([N+](=O)[O-])cc3)o2)s/c1=C\C(=O)C(C)(C)C`, the Potency entry was “inactive”.
The same measure for `O=C1C(Br)=Cc2cccc3cccc1c23`: “inactive”; for `NC(=O)c1nsc(C(=O)N(c2ccccc2F)C(C(=O)NCc2ccccc2)c2ccc(O)cc2)c1N` (stereo unspecified): “inactive”; for `COc1cc(Nc2ccccn2)cc(C(=O)Nc2cccc(C(F)(F)F)c2)c1`: 28.2 µM (active).
With `Cc1cc2c(cc1C)NC(CC(=O)Nc1ccccc1)C(=O)N2` (stereo unspecified), the Potency result is “inactive”.
The same measure for `COc1ccc2c(c1)CCC1=C2N=C(S)NC1c1ccc(N(C)C)cc1` (stereo unspecified): “inactive”.
Regarding `Cc1c(CC(=O)N2CCN(C(=O)C3COc4ccccc4O3)CC2)c(=O)oc2cc(O)c(Cl)cc12` (stereo unspecified), the Potency entry is “inactive”.
In the case of `CN(C(=O)c1ccc(NC(=O)c2ccco2)cc1)c1ccccc1` it was 7.08 µM (active); in that of `COc1cccc(OCC(=O)Nc2ccccc2-c2ccccc2)c1`, “inactive”; in that of `c1ccc(CN2CCN(Cc3nnc(-c4ccccc4)o3)CC2)cc1`, “inactive”.
Regarding `O=c1oc2ccc3ccccc3c2cc1-c1nnc(-c2cccs2)o1`, the Potency entry was “inactive”.
In the case of `O=C(CCN1C(=O)/C(=C/c2ccc(F)cc2)SC1=S)Nc1cccnc1` it was “inactive”; in that of `O=C(CN(Cc1ccc(F)cc1)C(=O)CCC(=O)Nc1nccs1)NCc1ccccc1`, “inactive”.
With `O=C(O)Cc1sc(Nc2ccccc2)nc1-c1ccccc1`, the Potency result is “inactive”.
In the case of `COc1cc(/C=C2\SC(=S)N(C(C(=O)O)c3ccccc3)C2=O)ccc1O` (stereo unspecified) it was 17.8 µM (active); in that of `Nc1c(N(CCC2=CCCCC2)C(=O)COc2ccc(F)cc2)c(=O)[nH]c(=O)n1Cc1ccccc1`, 39.8 µM (active).
The same measure for `CCc1ccc(C2c3c(-c4ccccc4O)n[nH]c3C(=O)N2Cc2cccnc2)cc1` (stereo unspecified): 22.4 µM (active).
The same measure for `COc1ccc(OC)c(C=Cc2ccc([N+](=O)[O-])cc2)c1`: “inactive”.
Consider `Cc1cccc(N2C(=O)c3cccc4c(N)ccc(c34)C2=O)c1`, for which the Potency result is “inactive”.
`CC(NS(=O)(=O)c1ccc(Cl)c(Cl)c1)C(=O)OCC(=O)Nc1ccc2c(c1)OCO2` (stereo unspecified): the Potency entry is “inactive”.
In the case of `CCN(CC)c1ccc2cc(NC(=O)CCC(=O)O)c(=O)oc2c1` it was “inactive”.
The same measure for `Cc1ccc(Oc2ncnc(N)c2[N+](=O)[O-])cc1`: “inactive”; for `Cc1nc(-c2ccc([N+](=O)[O-])cc2)c(-c2ccccc2)o1`: “inactive”.
The same measure for `CC(C)(C)NC(=O)C(c1ccc(-c2ccccc2)cc1)N(C[C@H]1CC[C@@H]([C@@H]2CC[C@H](CO)O2)O1)C(=O)c1cccc(Cl)c1` (stereo partly specified): 31.6 µM (active); for `O=C(O)c1ccc(N/N=C/c2ccc(-c3ccc(Cl)cc3Cl)o2)cc1`: “inactive”; for `CCc1cc(=O)oc2cc(OC(=O)CN3C(=O)NC4(CCCC4)C3=O)ccc12`: “inactive”.
On to `Nc1ccc2c(C(F)(F)F)cc(=O)oc2c1`, for which the Potency entry is “inactive”.
The same measure for `CCCCc1c(-c2ccc(F)cc2F)ncn1CCc1ccccc1OC`: 35.5 µM (active); for `COc1ccc(CCNC(=O)C(=O)NCC2OCCN2S(=O)(=O)c2ccc(OC)c(OC)c2)cc1` (stereo unspecified): “inactive”.
Turning to `CCN(CC)C(=O)CSc1nc(-c2ccccc2)ccc1C#N`, the Potency result is “inactive”.
The same measure for `Clc1ccc(C2=NN(c3ccccc3)C(c3ccco3)C2)cc1` (stereo unspecified): “inactive”.
In the case of `Cc1ccc(C(C)C)c(OCC(=O)Nc2ccc3c(c2)nc(CCN2CCCCC2)n3C)c1` it was 39.8 µM (active); in that of `CCOc1ccccc1N(CC(=O)NCCSc1ccccn1)S(=O)(=O)c1ccccc1`, “inactive”; in that of `COCCn1c(-c2cccs2)nc2nc3ccccc3nc21`, “inactive”.
In the case of `CN(C)c1ccc(/C=N/N(CCO)C2=NS(=O)(=O)c3ccccc32)cc1` it was “inactive”.
For `COc1ccc(NS(=O)(=O)c2cc3c(cc2C)N(C)CCO3)c(OC)c1`, the Potency entry is “inactive”.
In the case of `Nc1nnnn1/N=C/c1cc(Cl)cc(Cl)c1O` it was “inactive”; in that of `COc1cc2c(cc1OC)CN(C1CCC(C(C)(C)C)CC1)CC2` (stereo unspecified), “inactive”.
The same measure for `COc1ccc2cc(-c3nc4ccc(C(=O)O)cc4[nH]3)c(=O)oc2c1`: “inactive”; for `Cc1ccc(-c2noc(CN(C(=O)c3ccc4c(c3)OCO4)C(C)C)n2)cc1`: “inactive”; for `CCCCCCNC(=O)O[C@H]1Cn2c(=O)n(CCCCCC)c(=O)n2[C@@H]2CN(S(=O)(=O)c3ccc(C)cc3)C[C@]12O`: 25.1 µM (active).
In the case of `CCCCCc1cc(=O)oc2c(C(CCN3CCCC(C)C3)c3ccc(N(C)C)cc3)c(OC)cc(OC)c12` (stereo unspecified) it was 22.4 µM (active).
`CCN(CC)C(=O)c1cc2c(=O)n3cccc(C)c3nc2s1`: the Potency result is “inactive”.
The same measure for `C[C@]12c3[nH]c4ccc(Cl)cc4c3CCN1C(=O)[C@@H](CC(=O)NCc1cccc(C(F)(F)F)c1)C[C@@H]2C(=O)N1CCOCC1`: 20 µM (active); for `CN(Cc1ccccc1)C(=O)c1ccc(CSc2nc3cccnc3n2Cc2ccccc2F)cc1`: 20 µM (active); for `C=CCC1=C/C(=C\c2c(N)n3nc(CC(=O)N4CCCC4)sc3nc2=O)C=C(OC)C1=O`: “inactive”.
Regarding `CCN(CC)S(=O)(=O)c1cccc(-c2nnc(SCC(N)=O)n2C)c1`, the Potency entry was “inactive”.
With `Cc1cc(C)cc(OCC(=O)NC2CCCc3ccccc32)c1` (stereo unspecified), the Potency result is “inactive”.
In the case of `O=C(CSc1ccc2ccccc2c1)NCCc1ccc(O)c(O)c1` it was “inactive”; in that of `Cc1ccccc1OCC(=O)N(Cc1ccco1)c1c(N)n(Cc2ccccc2)c(=O)[nH]c1=O`, “inactive”.
In the case of `CC(C)(C)c1ccc(C(=O)N2CCC(=O)N(C(COCc3ccccc3)Cc3ccccc3)CC2)cc1` (stereo unspecified) it was 28.2 µM (active).
On to `O=C1[C@H](Oc2ccccc2)[C@@H](c2ccccc2)N1c1ccncc1`, for which the Potency was 28.2 µM (active).
